This experiment deals with Torsin-1A-interacting protein 1 (Homo sapiens) (UniProt Q5JTV8). The experiment in a line: compound microarray binding of lysate hLAP1 – cell lysate, small-molecule microarray, COS7 lysate, 635/667 nm fluorescence, primary screen (AID 1116). Particulars: 635 nm fluorescence, higher = more signal.
Sequence of Torsin-1A-interacting protein 1 (Homo sapiens) (Q5JTV8 whole entry, looked up): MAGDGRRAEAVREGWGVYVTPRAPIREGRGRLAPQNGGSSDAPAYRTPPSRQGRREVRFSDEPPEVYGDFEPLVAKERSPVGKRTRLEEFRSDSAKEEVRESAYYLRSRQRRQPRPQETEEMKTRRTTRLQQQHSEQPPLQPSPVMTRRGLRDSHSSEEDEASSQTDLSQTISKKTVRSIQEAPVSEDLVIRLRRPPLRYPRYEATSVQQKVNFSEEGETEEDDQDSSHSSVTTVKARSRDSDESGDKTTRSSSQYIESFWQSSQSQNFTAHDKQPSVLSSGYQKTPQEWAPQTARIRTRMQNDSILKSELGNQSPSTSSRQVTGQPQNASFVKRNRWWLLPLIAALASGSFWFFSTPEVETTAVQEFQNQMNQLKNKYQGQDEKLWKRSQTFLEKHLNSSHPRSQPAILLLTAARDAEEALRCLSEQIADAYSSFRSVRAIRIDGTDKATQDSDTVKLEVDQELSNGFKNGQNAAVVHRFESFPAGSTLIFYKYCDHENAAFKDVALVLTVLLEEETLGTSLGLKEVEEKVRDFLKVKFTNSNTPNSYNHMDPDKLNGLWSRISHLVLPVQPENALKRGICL
For `COCCOC(=O)N1C(=O)[C@@]2(c3cc(C#CCC(C(=O)OC)C(=O)OC)ccc31)[C@H](c1ccc(OCCO)cc1)N1[C@H](c3ccccc3)[C@H](c3ccccc3)OC(=O)[C@H]1[C@@H]2C(=O)N1CCCCCCC1`, the composite z-score worked out at 3.22.
With `Cc1ccc(S[C@]2(C(=O)NCC(F)(F)F)CC(=O)N(C3CCCCC3)[C@@H]2c2ccc(CO)cc2)cc1`, the composite z-score was -0.163.
With `COCCOC(=O)N1C(=O)[C@@]2(c3ccccc31)[C@H](C(N)=O)[C@H]1C(=O)O[C@H](c3ccccc3)[C@H](c3ccccc3)N1[C@@H]2c1ccc(OCCO)cc1`, the composite z-score was determined as 0.905.
For the molecule `C=CCC(OC(C)=O)[C@@H]1[C@@H](N(Cc2ccc(-c3cccc(C(F)(F)F)c3)o2)C(=O)c2cccc3ccccc23)c2cc(OCCCO)ccc2N1C(=O)c1ccc2ccccc2c1` (stereo partly drawn), the composite z-score is 0.49.
For the molecule `COc1ccc(NC(=O)O[C@H]2[C@H](OC(=O)Nc3ccc4c(c3)OCO4)[C@H](OC(=O)Nc3ccc4c(c3)OCO4)[C@@H](OC)O[C@@H]2CO)cc1`, the composite z-score came to 0.94.
Then `[N-]=[N+]=NCc1ccccc1C[C@]1(C(=O)N2CCOCC2)N=C(c2ccc(OCCCO)cc2)O[C@H]1c1ccccc1CN=[N+]=[N-]`, with 2.79.
`CCCCC(=C=CC[C@@H](O)c1cccc(OCCO)c1)CCO` registered a composite z-score of 0.297.
As for `CC(C)C[C@@H]1NC(=O)[C@H]2C[C@@H](C(=O)NCCCCCCNC(=O)CS)[C@@H](c3ccc(O)cc3)N2C1=O`, the composite z-score was 1.47.
`C=CCC(OC(C)=O)[C@@H]1[C@@H](N(Cc2cc3ccccc3o2)C(=O)Cc2ccc(OC)cc2)c2cc(OCCCO)ccc2N1C(=O)Cc1ccc(OC)cc1` (stereo partly drawn) showed a composite z-score of -0.0544.
The molecule `COc1ccc([Si](C)(C)[C@H]2[C@H](CCn3cc([C@H](O)c4ccccc4)nn3)O[C@@]3(C(=O)N(c4ccccc4)c4ccccc43)[C@@H]2C)cc1` came in with a composite z-score of -0.179.
The molecule `Cc1ccccc1C(O)C1C=CC2C(=O)N(c3ccccc3)C(=O)C2N1Nc1ccccc1F` (stereo not drawn) came in with a composite z-score of 1.78.
Consider `C=CC[C@@]1(C(=O)N(C)C)N=C(c2ccc(OCCCO)cc2)O[C@@H]1c1ccccc1`, for which the composite z-score came out at 0.961.
In the case of `CCCCC(O)C1C=CC2C(=O)N(C)C(=O)C2N1Nc1ccccc1` (stereo not drawn), the composite z-score was 1.02.
`COC(=O)C1=CC(CCCO)=CC(c2ccc(CN3CCCC3)cc2)N(Cc2sc3ccccc3c2Cl)C=C1C(=O)OC` (stereo not drawn): the composite z-score came out at 3.75.
With `C=C(/C(=C/C[C@@H](OC(C)=O)c1ccccc1OCCO)c1cc(C(=O)OC)ccc1OC)C(C)C`, the composite z-score amounted to 0.385.
For `CCCC=C(CCC)[C@@H](NC(=O)c1ccccc1)c1ccc(C(=O)OC)cc1` the value was -0.171; for `COC(=O)[C@@]1(Cc2ccc(OC)cc2)[C@@H]2[C@@H](CC(=O)[C@H]2CC(=O)C(=O)N2CCCC2)CN1C(=O)c1ccccc1`, 2.12; for `CCCCCN1CC=CC23O[C@@H]4C=CCOC(=O)[C@@H]4[C@H]2C(=O)N(CCCCCO)[C@@H]3C1=O` (stereo partly drawn), 0.229.
Then `COc1ccc(CCNC(=O)[C@@]2(Sc3ccc(C)cc3)CC(=O)N(Cc3cc(C(F)(F)F)cc(C(F)(F)F)c3)[C@@H]2c2ccc(CO)cc2)cc1`, with -0.282; and `CN1C(=O)[C@]2(CCC(=O)OC(C)(C)C)N=C(c3ccc(OCCCO)cc3)O[C@@H]2c2ccccc21`, with 0.973.
Molecule `COC(=O)[C@@]1(Cc2ccccc2CN=[N+]=[N-])COC(c2ccc(OCCCO)cc2)=N1` came in with a composite z-score of 0.202.
Then `CCCC[C@H]1OB(O)C[C@H]2C1=C(C)C[C@H]1C(=O)C=CC(=O)[C@H]12`, with 0.0514; and `O=C1O[C@H](c2ccccc2)[C@H](c2ccccc2)N2[C@H]1[C@@H](C(=O)NC[C@H](O)c1ccccc1)[C@]1(C(=O)Nc3ccc(C#CCCO)cc31)[C@H]2c1ccccc1OCCO`, with 1.35; and `CCC[C@@H]1[C@@H](Sc2ccccc2)[C@@H](C(=O)O)[C@H](c2ccc(C)cc2)N1S(=O)(=O)c1ccc(C)cc1`, with 0.425.
In turn, `CC(C)(C)OC(=O)CC[C@]1(C(=O)N2CCOCC2)N=C(c2ccc(OCCCO)cc2)O[C@H]1c1ccccc1CN=[N+]=[N-]` gave a composite z-score of 2.38.
In turn, `COC(=O)[C@@]1(Cc2ccc(F)cc2)[C@H]2c3cc(C(=O)N(C)C)n(CCN4CCOCC4)c3C[C@H]2CN1C(=O)c1ccccc1` displayed a composite z-score of 0.868.
In turn, `O=C1OCCC/C=C\[C@H]2OC34C=CCN(Cc5ccccc5)C(=O)[C@H]3N(CCCCCO)C(=O)[C@@H]4C12` (stereo partly drawn) had a composite z-score of 2.22.
`CCOC(=O)C[C@H]1[C@H](OC(=O)c2ccc(C(=O)c3ccccc3)cc2)[C@@H](NC(=O)c2ccc3ccccc3c2)c2cc(OCCCO)ccc2N1C(=O)c1ccc2ccccc2n1` came in with a composite z-score of 0.982.

The record behind these values is PubChem BioAssay.
